Screens as filed in PubChem.
FLuc counter = inhibits or activates purified firefly luciferase, miR-21 counter-screen; purified FLuc, Km substrates, luminescence inhibition; AID 588342; 360,000 tested, 6.9% active; P08659; Potency, µM (doses to about 57.5 µM), without a hit: at the top dose activity change, negative = inhibition, most hits filed as inhibitors;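 also: plate controls were vehicle for no effect and reference inhibitor for full effect; nearly all actives have a fitted effect of over 55% in size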
Target sequence (P08659 whole entry, looked up): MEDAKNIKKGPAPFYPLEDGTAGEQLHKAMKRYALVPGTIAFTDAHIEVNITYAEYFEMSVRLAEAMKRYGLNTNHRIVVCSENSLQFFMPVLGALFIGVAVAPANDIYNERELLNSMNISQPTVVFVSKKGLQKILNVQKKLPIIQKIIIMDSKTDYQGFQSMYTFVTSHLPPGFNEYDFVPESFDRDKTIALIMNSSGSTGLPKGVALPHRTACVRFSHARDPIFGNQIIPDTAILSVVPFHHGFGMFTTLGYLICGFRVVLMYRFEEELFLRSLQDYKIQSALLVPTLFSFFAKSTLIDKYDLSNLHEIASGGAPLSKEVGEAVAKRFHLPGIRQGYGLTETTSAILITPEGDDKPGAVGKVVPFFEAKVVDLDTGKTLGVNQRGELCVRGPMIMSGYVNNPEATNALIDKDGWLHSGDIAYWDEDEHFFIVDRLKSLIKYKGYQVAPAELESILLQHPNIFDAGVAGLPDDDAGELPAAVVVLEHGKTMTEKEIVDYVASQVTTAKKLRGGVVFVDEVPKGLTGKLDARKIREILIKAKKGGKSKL
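Biochemical qHTS of compounds, final roughly 60 µM downward over six points, against 10 nM purified firefly luciferase using Km concentrations of substrates (10 uM D-luciferin, 10 uM ATP) in Tris acetate pH 7.5 buffer; luminescence output.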
NPC1 promoter act = NPC1 promoter activation. Potency, µM (doses to about 9.22 µM), inactives show at the top dose activation, most hits filed as activators. 320,000 tested, 2.4% active. Huh7 NPC1 promoter luciferase reporter, 24 h; also: % of control where 0% means no effect; nearly all actives have a fitted effect of over 60% in size
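Huh7 reporter cells (NPC1 promoter driving luciferase) are dosed with compound for 24 h at 37 °C, 5% CO2; luciferase detection reagent is then added and luminescence measured after 10 min at ambient temperature.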
SMN2 splice up = enhancers of SMN2 splice variant expression; HEK293 SMN2-luciferase splicing reporter, luminescence, 30-36 h; Potency, µM (series often up to 46.1 µM), without a hit: at the top dose activity change, positive = activation, actives largely listed as activators; 210,000 tested, 2.8% active; AID 1458; also: % of control where 0% means no effect; nearly all actives have a fitted effect of over 55% in size
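HEK293 cells carry an SMN2 minigene-luciferase reporter in which exon 7 inclusion puts luciferase in frame. Cells were seeded at 2000 cells/well, attached for 10-12 hours, then exposed to compounds for 30-36 hours at 37C before ONE-Glo luminescence.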
ELG1 genotoxic = inducers of genotoxicity in HEK293T ELG1-luciferase cells; HEK293T ELG1-luciferase reporter, luminescence, 16 h; Potency, µM (titrated, usually from 46 µM), for inactives: top-dose activity change, positive = activation, most hits filed as activators; AID 504466; 330,000 tested, 1.3% active; also: % of control where 0% means no effect; nearly all actives have a fitted effect of over 60% in size
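Screening used a luciferase reporter fused to human ELG1 in HEK293T cells. Luminescence was read on a CCD plate imager after 16 hr exposure and 30 min ONE-Glo incubation.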
Rab9 prom act = activators of Rab9 promoter; Huh7 Rab9 promoter-luciferase reporter, luminescence, 24 h; Potency, µM (series often up to 9.22 µM), for the others: top-dose activation, negative = inhibition, hits mostly activators; 320,000 tested, 2.8% active; AID 485297; also: % of control where 0% means no effect; nearly all actives have a fitted effect of over 60% in size
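Huh7 reporter line, Rab9 promoter upstream of luciferase. Compound exposure 24 h at 37 °C in reduced-serum medium with 10% FBS. Read-out: luminescence.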
p53 reactivator = mutant p53 re-activation in reporter cells; H1299 p53-A138V BP100-luciferase reporter, luminescence, 24 h; Potency, µM (titrated, usually from 92.2 µM), for the others: at the top dose activity change, positive = activation, usual class: activators; 320,000 tested, 0.063% active; AID 504706; also: % of control where 0% means no effect; nearly all actives have a fitted effect of over 45% in size
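p53-null H1299 cells stably carrying temperature-sensitive p53-A138V and a BP100-luciferase reporter were pinned with compounds (4-point, 1:5 series) and held 24 hrs at 37 deg C. Luminescence was read 10 min after detection reagent.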
Active calls of the source: *. An excerpt weighted towards active compounds, which were near 7.4% of everything screened. Calls follow the shape of the dose curve; as a rule, active = well fitted curve in the direction sought with a large enough effect; inconclusive = small, poorly fitted or top-dose-only effect, or another doubt; inactive = no such curve, though single readings can be large; an effect the other way counts as inactive or inconclusive. Potency is read from the fitted curve at half-maximal effect.

How did CN1CCCC1CCNc1ccc2oc3ccccc3c(=O)c2c1 (centres undefined) do in these assays?
FLuc counter: 4.78µM*; NPC1 promoter act: 17.5%; ELG1 genotoxic: inconclusive; Rab9 prom act: -3.7%; p53 reactivator: -2.2%

Results for O=C(/C=C/NNC(=O)c1ccc(Cl)cc1)c1ccccc1 ?
FLuc counter: inconclusive; NPC1 promoter act: -0.9%; SMN2 splice up: 6.6%; ELG1 genotoxic: -4.2%; Rab9 prom act: 0.6%; p53 reactivator: 0.9%

Results for CC(=O)c1cccc(NC(=S)NC(=O)c2ccc(Cl)cc2)c1 ?
FLuc counter: 13.5µM*; NPC1 promoter act: inconclusive; SMN2 splice up: 15.8µM*; ELG1 genotoxic: inconclusive; Rab9 prom act: inconclusive; p53 reactivator: inconclusive

What do the screens show for `CCCCOc1ccc(C(=O)NCC(c2ccc(Cl)cc2)N2CCOCC2)cc1` (centres undefined)?
FLuc counter: 0.5%

How did Cc1oncc1-c1csc(-c2ccccc2)n1 do in these assays?
FLuc counter: inconclusive; NPC1 promoter act: 10.0%; SMN2 splice up: 12.6%; ELG1 genotoxic: inconclusive; Rab9 prom act: 29.0%; p53 reactivator: inconclusive

Results for O=C(CC1CCCC1)NNC(=O)c1ccc(Br)cc1 ?
FLuc counter: -19.9%; NPC1 promoter act: 14.0%; ELG1 genotoxic: 14.1%; Rab9 prom act: 21.0%; p53 reactivator: 18.8%

How did O=C(Nc1ccccc1)Nc1ccc(C(=O)N2CCOCC2)cc1 do in these assays?
FLuc counter: 13.5µM*; NPC1 promoter act: inconclusive; SMN2 splice up: 20µM*; ELG1 genotoxic: inconclusive; Rab9 prom act: 1.1%; p53 reactivator: 5.4%

What do the screens show for `Cc1cccc(Nc2nnc(SCC(=O)NC(=O)CN3CCCC3=O)s2)c1`?
FLuc counter: 9.53µM*; NPC1 promoter act: -0.6%; ELG1 genotoxic: 6.8%; Rab9 prom act: -5.2%; p53 reactivator: inconclusive

How did O=C(CCOc1ccccc1)Nc1nnc(-c2ccc3c(c2)OCCO3)o1 do in these assays?
FLuc counter: 10.7µM*; NPC1 promoter act: 6.5%; SMN2 splice up: -23.6%; ELG1 genotoxic: -5.6%; Rab9 prom act: 10.4%; p53 reactivator: 23.6%

What do the screens show for `CC(C#Cc1ccc2c(c1)COc1c3ccccc3nn1-2)OC(C)(C)C` (centres undefined)?
FLuc counter: 10.7µM*; NPC1 promoter act: inconclusive; ELG1 genotoxic: 12.4%; Rab9 prom act: inconclusive; p53 reactivator: inconclusive

How did COCC(=O)n1nc(-c2ccccc2)nc1NCc1ccc(N(C)C)cc1 do in these assays?
FLuc counter: 16.9µM*; NPC1 promoter act: inconclusive; SMN2 splice up: inconclusive; ELG1 genotoxic: inconclusive; Rab9 prom act: inconclusive; p53 reactivator: 7.9%

What do the screens show for `COc1ccc(/C=N/NC(=O)c2cc(C34CC5CC(CC(C5)C3)C4)[nH]n2)cc1O`?
FLuc counter: 15.1µM*; NPC1 promoter act: 3.5%; SMN2 splice up: -2.3%; ELG1 genotoxic: inconclusive; Rab9 prom act: -1.6%; p53 reactivator: -0.9%

What do the screens show for `CCOc1ccc(CCNC(=O)c2cc3cc4ccc(OC)cc4nc3s2)cc1OCC`?
FLuc counter: 2.0%; SMN2 splice up: 4.8%

What do the screens show for `O=C(Nc1nnc(-c2ccc(Br)cc2)o1)c1cccc(N2C(=O)CCC2=O)c1`?
FLuc counter: 12µM*; NPC1 promoter act: 1.0%; ELG1 genotoxic: 1.7%; Rab9 prom act: -0.4%; p53 reactivator: 4.8%

Results for O=C(O)c1cccc(NS(=O)(=O)c2ccc(C3CCCCC3)cc2)c1 ?
FLuc counter: 26.9µM*; NPC1 promoter act: -4.3%; SMN2 splice up: 16.7%; ELG1 genotoxic: 1.8%; Rab9 prom act: -2.8%; p53 reactivator: -3.3%
